Reference: PubChem BioAssay
For part of these data: Results with a measured potency or affinity are listed apart. Activity calls are given as the source filed them. Unless noted, the rule behind the calls is not given here.

What was measured:
[1] = antimalarial activity against Dd2 strain (AID 2302;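 active = growth inhibition above 50% at the single 2 µM test dose, taken to imply half-maximal potency below 2 µM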;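 note: 0% = DMSO untreated growth and 100% = chloroquine plus artemisinin killed control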); conditions: P. falciparum Dd2 in RBCs, LDH growth readout, 72 h; at 2 µM; stronger effect = higher value
[2] = HepG2 cytotoxicity, primary screen, cytotoxicity control for P. falciparum antimalarial project, cell-based, ATP luminescence (AID 2303;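 active = inhibition above 50%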;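 note: 0% = DMSO wells and 100% = digitonin-killed cells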); conditions: HepG2 viability, 24-48 h, at 10 µM, stronger effect = higher value
[3] = molecular target: L-lactate dehydrogenase (Plasmodium falciparum (isolate CDC / Honduras)) (UniProt Q27743); assay: PfLDH activity inhibition – cell lysate, 3D7 strain, counter-screen for P. falciparum growth inhibition project (AID 2304);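 note: 0% = vehicle and 100% = reference inhibitor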; conditions: P. falciparum 3D7 crude extract, LDH APAD/NBT absorbance; at 2 µM; stronger effect = higher value
Sequence of L-lactate dehydrogenase (Plasmodium falciparum (isolate CDC / Honduras)) (Q27743 whole entry, looked up): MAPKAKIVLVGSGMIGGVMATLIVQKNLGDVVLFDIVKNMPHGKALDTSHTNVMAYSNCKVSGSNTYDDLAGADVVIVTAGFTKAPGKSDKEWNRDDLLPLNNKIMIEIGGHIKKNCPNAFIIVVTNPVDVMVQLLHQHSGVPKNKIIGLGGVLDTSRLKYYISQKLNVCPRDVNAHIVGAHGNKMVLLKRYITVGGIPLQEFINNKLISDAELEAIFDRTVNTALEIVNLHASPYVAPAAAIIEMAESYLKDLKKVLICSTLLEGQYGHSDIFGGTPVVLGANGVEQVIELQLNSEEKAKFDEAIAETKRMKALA

[4] = inhibition of 3D7 malaria parasite growth – strain 3D7 (AID 2306);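 note: 0% = DMSO wells and 100% = chloroquine plus artemisinin control wells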; conditions: P. falciparum 3D7 erythrocytic growth, LDH absorbance, 72 h; at 2 µM; stronger effect = higher value
[5] = molecular target: Calcium-dependent protein kinase 1 (Plasmodium falciparum (isolate 3D7)) (UniProt P62344); assay: PfCDPK1 kinase inhibitors, biochemical, TCAMS library (AID 1159585; cut-off not given, nearly all actives have IC50 up to about 0.98 µM;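 note: inhibitors leave more ATP so luminescence rises with inhibition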); conditions: recombinant PfCDPK1, Kinase-Glo ATP depletion luminescence
Sequence of Calcium-dependent protein kinase 1 (Plasmodium falciparum (isolate 3D7)) (P62344 whole entry, looked up): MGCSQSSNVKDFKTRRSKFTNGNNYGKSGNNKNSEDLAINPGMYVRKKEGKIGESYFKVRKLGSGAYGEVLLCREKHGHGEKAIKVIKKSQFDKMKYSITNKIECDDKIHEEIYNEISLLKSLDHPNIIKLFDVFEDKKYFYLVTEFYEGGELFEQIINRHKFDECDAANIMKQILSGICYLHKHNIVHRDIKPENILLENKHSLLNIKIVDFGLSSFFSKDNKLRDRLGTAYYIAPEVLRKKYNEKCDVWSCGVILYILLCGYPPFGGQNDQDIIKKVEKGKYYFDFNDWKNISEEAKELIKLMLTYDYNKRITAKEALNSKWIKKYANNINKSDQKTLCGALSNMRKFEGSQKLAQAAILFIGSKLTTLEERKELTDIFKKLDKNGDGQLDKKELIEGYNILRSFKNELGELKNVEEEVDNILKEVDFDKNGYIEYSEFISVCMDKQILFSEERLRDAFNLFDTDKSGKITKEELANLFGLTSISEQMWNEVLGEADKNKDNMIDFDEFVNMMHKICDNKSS

[6] = molecular target: Plasmodium falciparum protein kinase 6 (PK6, PF3D7_1337100) (UniProt Q8IDW1); assay: PfPK6 kinase inhibitors, biochemical, TCAMS library (AID 1159586); conditions: recombinant PfPK6, Kinase-Glo ATP depletion luminescence
Sequence of Plasmodium falciparum protein kinase 6 (PK6, PF3D7_1337100) (Q8IDW1 1-305): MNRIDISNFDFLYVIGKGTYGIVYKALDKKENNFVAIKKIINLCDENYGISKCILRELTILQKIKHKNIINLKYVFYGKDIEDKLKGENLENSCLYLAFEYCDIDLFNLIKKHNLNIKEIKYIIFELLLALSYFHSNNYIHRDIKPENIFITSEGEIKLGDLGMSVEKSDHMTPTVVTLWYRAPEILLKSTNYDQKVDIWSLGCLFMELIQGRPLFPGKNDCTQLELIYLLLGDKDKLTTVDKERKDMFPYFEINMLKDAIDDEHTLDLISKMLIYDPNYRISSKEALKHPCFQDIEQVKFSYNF

[7] = molecular target: Protein kinase 7 (PK7), Plasmodium falciparum 3D7 (PF3D7_0213400) (UniProt Q7YTF7); assay: inhibition of Plasmodium PK7 catalytic activity – biochemical, TCAMS antimalarial set, Kinase-Glo luminescence (AID 1159587); conditions: recombinant PfPK7, Kinase-Glo ATP depletion luminescence
Sequence of Protein kinase 7 (PK7), Plasmodium falciparum 3D7 (PF3D7_0213400) (Q7YTF7 1-343): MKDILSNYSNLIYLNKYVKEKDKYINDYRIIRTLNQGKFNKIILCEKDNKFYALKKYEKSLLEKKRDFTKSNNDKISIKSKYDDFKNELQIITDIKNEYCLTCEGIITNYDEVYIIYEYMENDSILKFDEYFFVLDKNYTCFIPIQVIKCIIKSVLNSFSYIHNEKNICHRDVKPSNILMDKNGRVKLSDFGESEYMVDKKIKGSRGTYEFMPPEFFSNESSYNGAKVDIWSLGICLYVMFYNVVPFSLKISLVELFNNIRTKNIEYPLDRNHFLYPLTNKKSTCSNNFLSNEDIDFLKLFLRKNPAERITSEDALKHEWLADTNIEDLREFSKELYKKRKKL

[8] = molecular target: Calcium-dependent protein kinase 4 (Plasmodium falciparum (isolate 3D7)) (UniProt Q8IBS5); assay: PfCDPK4 kinase inhibitors, biochemical, TCAMS library (AID 1159588; cut-off not given, nearly all actives have IC50 up to about 0.91 µM); conditions: recombinant PfCDPK4, Kinase-Glo ATP depletion luminescence
Sequence of Calcium-dependent protein kinase 4 (Plasmodium falciparum (isolate 3D7)) (Q8IBS5 whole entry, looked up): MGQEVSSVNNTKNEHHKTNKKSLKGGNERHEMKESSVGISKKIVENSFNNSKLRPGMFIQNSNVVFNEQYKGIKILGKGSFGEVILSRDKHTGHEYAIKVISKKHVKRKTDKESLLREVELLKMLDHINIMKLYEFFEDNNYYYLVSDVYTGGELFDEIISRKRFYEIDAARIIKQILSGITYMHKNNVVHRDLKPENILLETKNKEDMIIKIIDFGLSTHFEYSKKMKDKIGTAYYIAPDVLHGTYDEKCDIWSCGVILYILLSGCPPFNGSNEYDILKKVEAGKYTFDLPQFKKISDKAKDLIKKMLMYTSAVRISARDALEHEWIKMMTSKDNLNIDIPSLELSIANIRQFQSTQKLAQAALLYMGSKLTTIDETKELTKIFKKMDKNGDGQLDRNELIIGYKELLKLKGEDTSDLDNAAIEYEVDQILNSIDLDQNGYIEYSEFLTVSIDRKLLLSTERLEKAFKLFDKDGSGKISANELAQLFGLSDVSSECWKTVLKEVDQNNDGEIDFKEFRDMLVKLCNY

COc1cc(F)c2ncc(Cl)c([C@H](O)CN3CCC(NCc4ccc5c(n4)NC(=O)CO5)CC3)c2c1
inactive: inhibition [2] 14% | inhibition [3] -1% | outcome [5] | outcome [6] | outcome [7] | outcome [8]
active: growth inhibition [1] 99% | growth inhibition [4] 99%

CC(C)COc1ccc(Cl)cc1Cc1ccc(-c2nc3ccc(Cl)cc3[nH]2)o1
inactive: inhibition [2] 19% | inhibition [3] -1% | outcome [5] | outcome [6] | outcome [7] | outcome [8]
active: growth inhibition [1] 96% | growth inhibition [4] 97%

O=C(Nc1ccc(Cn2ncc(N3CCCNCC3)c(Cl)c2=O)cc1)Nc1ccc(SC(F)(F)F)cc1
active: growth inhibition [1] 68% | growth inhibition [4] 93%
inactive: inhibition [2] 9% | inhibition [3] 4% | outcome [5] | outcome [6] | outcome [7] | outcome [8]

Cc1ccc(C)c2c1[nH]c1ccc(C3=NCCN3)cc12
active: growth inhibition [4] 100%
inactive: growth inhibition [1] -6% | inhibition [2] 29% | inhibition [3] -3% | outcome [5] | outcome [6] | outcome [7] | outcome [8]

COc1ccc2ccc(F)c(CC(=O)N3CCOC(CNCc4cccc(-c5ccsc5)n4)C3)c2n1 (stereo not drawn)
inactive: growth inhibition [1] 1% | inhibition [2] 1% | inhibition [3] 3% | outcome [5] | outcome [6] | outcome [7] | outcome [8]
active: growth inhibition [4] 92%

CN(C(=O)Cc1ccc(Cl)c(Cl)c1)C1CCN(CCCCCNC(=O)/C=C/c2ccc(Cl)c(Cl)c2)CC1
inactive: growth inhibition [1] 13% | inhibition [3] -4% | outcome [5] | outcome [6] | outcome [7] | outcome [8]
active: inhibition [2] 87% | growth inhibition [4] 84%

COCCNC(=O)C(CNC(=O)c1ccc2c(c1)OCO2)NC(=O)c1ccc(-c2ccccc2)cc1 (stereo not drawn)
active: growth inhibition [4] 90%
inactive: growth inhibition [1] 3% | inhibition [2] 14% | inhibition [3] 1% | outcome [5] | outcome [6] | outcome [7] | outcome [8]

O=[N+]([O-])c1ccc(N2CCCN(C(=S)Nc3ccc(F)cc3Br)CC2)nc1
inactive: inhibition [2] 4% | inhibition [3] -3% | outcome [5] | outcome [6] | outcome [7] | outcome [8]
active: growth inhibition [1] 99% | growth inhibition [4] 100%

CC(C)NCc1ccc(-c2ccc(-c3nc4ccc(C(F)(F)F)cc4[nH]3)cc2)cc1
active: growth inhibition [1] 98% | growth inhibition [4] 100%
inactive: inhibition [2] 16% | inhibition [3] 0% | outcome [5] | outcome [6] | outcome [7] | outcome [8]

COc1cc(C)c(NC(=O)c2cccc3c(=O)c(C)c(-c4ccccc4)oc23)cc1OC
active: inhibition [2] 96% | growth inhibition [4] 86%
inactive: growth inhibition [1] 32% | inhibition [3] 2% | outcome [5] | outcome [6] | outcome [7] | outcome [8]

O=C(/C=C/c1ccc(Cl)c(Cl)c1)NCCCCCN1CCCN(C(=O)Nc2ccc([N+](=O)[O-])cc2)CC1
active: growth inhibition [4] 97%
inactive: growth inhibition [1] 28% | inhibition [2] 32% | inhibition [3] -1% | outcome [5] | outcome [6] | outcome [7] | outcome [8]

Cc1c(-c2cccc(Br)c2)[nH]c2nc(N)nc(N)c12
inactive: inhibition [2] 8% | inhibition [3] -4% | outcome [5] | outcome [6] | outcome [7] | outcome [8]
active: growth inhibition [1] 61% | growth inhibition [4] 100%

CCOC(=O)c1ccc(Nc2cc(Nc3ccc(C(=O)OCC)cc3)nc(C)n2)cc1
active: growth inhibition [4] 99%
inactive: growth inhibition [1] 33% | inhibition [2] 4% | inhibition [3] 4% | outcome [5] | outcome [6] | outcome [7] | outcome [8]

Nc1ncc(-c2ccccc2)cc1-c1nc2cc(Cl)c(F)cc2[nH]1
active: growth inhibition [1] 91% | growth inhibition [4] 101%
inactive: inhibition [2] 37% | inhibition [3] 1% | outcome [5] | outcome [6] | outcome [7] | outcome [8]

O=C(/C=C/c1ccc(Cl)c(Cl)c1)N1CCCC(CCCN2CCC(c3c[nH]c4ccccc34)CC2)C1 (stereo not drawn)
inactive: growth inhibition [1] 15% | inhibition [2] 30% | inhibition [3] -1% | outcome [5] | outcome [6] | outcome [7] | outcome [8]
active: growth inhibition [4] 89%

Cc1noc(-c2ccc3c(c2)CCN(CCC2CCC(NC(=O)/C=C/c4cccc(Cl)c4)CC2)CC3)n1 (stereo not drawn)
active: growth inhibition [4] 86%
inactive: growth inhibition [1] 24% | inhibition [2] 37% | inhibition [3] 4% | outcome [5] | outcome [6] | outcome [7] | outcome [8]

CCCCNc1nccc2ccc(-c3ccncc3)cc12
active: growth inhibition [4] 93%
inactive: growth inhibition [1] 1% | inhibition [2] 6% | inhibition [3] 1% | outcome [5] | outcome [6] | outcome [7] | outcome [8]

COc1cc2nc(NCCc3ccccc3)nc(NCc3cnn(C)c3C)c2cc1OC
inactive: inhibition [2] 13% | inhibition [3] 0% | outcome [5] | outcome [6] | outcome [7] | outcome [8]
active: growth inhibition [1] 94% | growth inhibition [4] 99%

N#Cc1ccc2c(c1)CCN(CCC1CCC(NC(=O)c3cc4ccc(Br)cc4[nH]3)CC1)C2 (stereo not drawn)
inactive: growth inhibition [1] 17% | inhibition [2] 12% | inhibition [3] -13% | outcome [5] | outcome [6] | outcome [7] | outcome [8]
active: growth inhibition [4] 103%

CC(C)COc1ccc(Cl)cc1Cc1nc(-c2nc3nc(N4CCN(C)CC4)ccc3[nH]2)cs1
inactive: growth inhibition [1] 27% | inhibition [2] 29% | inhibition [3] -6% | outcome [5] | outcome [6] | outcome [7] | outcome [8]
active: growth inhibition [4] 99%

COc1ccc(CNCc2ccc(-c3ccc(-c4nc5c(C)cccc5[nH]4)cc3)cc2)cc1
active: growth inhibition [1] 97% | inhibition [2] 53% | growth inhibition [4] 101%
inactive: inhibition [3] 2% | outcome [5] | outcome [6] | outcome [7] | outcome [8]

CCCCc1cc(NCc2ccncc2)nc(Nc2ccccc2)n1
active: growth inhibition [4] 96%
inactive: growth inhibition [1] 4% | inhibition [2] -5% | inhibition [3] -3% | outcome [5] | outcome [6] | outcome [7] | outcome [8]

COc1cc(C(=O)N2CCOC(CCN3CCc4c(c5ccccc5n4C)C3)(c3ccc(Cl)c(Cl)c3)C2)cc(OC)c1OC (stereo not drawn)
inactive: inhibition [2] 16% | inhibition [3] -4% | outcome [5] | outcome [6] | outcome [7] | outcome [8]
active: growth inhibition [1] 68% | growth inhibition [4] 87%

COc1cc(F)c2ncc(Cl)c(CCN3CCC(NCc4ccc5c(n4)NC(=O)CS5)CC3)c2c1
active: growth inhibition [4] 99%
inactive: growth inhibition [1] 41% | inhibition [2] 18% | inhibition [3] 3% | outcome [5] | outcome [6] | outcome [7] | outcome [8]

COc1ccc(NC(=O)/C=C/c2ccccc2Cl)cc1OCCN1CCC(N(C)C)CC1
inactive: growth inhibition [1] 19% | inhibition [2] 18% | inhibition [3] -2% | outcome [5] | outcome [6] | outcome [7] | outcome [8]
active: growth inhibition [4] 89%

c1cncc(CCNCc2ccc(-c3ccc(CNC4Cc5ccccc5C4)cc3)cc2)c1
active: growth inhibition [4] 92%
inactive: growth inhibition [1] 29% | inhibition [2] 32% | inhibition [3] 1% | outcome [5] | outcome [6] | outcome [7] | outcome [8]

COc1c(C2CCN(CCCCNC(=O)c3ccc(-c4ccc(C(=O)C(F)(F)F)cc4)cc3)CC2)ccc2c1CCCC2
inactive: growth inhibition [1] 33% | inhibition [3] -4% | outcome [5] | outcome [6] | outcome [7] | outcome [8]
active: inhibition [2] 99% | growth inhibition [4] 81%

COc1ccc(C=NNc2cc(C)nc3ccc(C)cc23)c2ccccc12
inactive: inhibition [2] 28% | inhibition [3] 4% | outcome [5] | outcome [6] | outcome [7] | outcome [8]
active: growth inhibition [1] 55% | growth inhibition [4] 94%

CCCCCCOc1ccc(C(=O)NCCCC2CCN(CCCCCNC(=O)C=Cc3ccc(Cl)c(Cl)c3)CC2)cc1
inactive: growth inhibition [1] 25% | inhibition [2] 22% | inhibition [3] -2% | outcome [5] | outcome [6] | outcome [7] | outcome [8]
active: growth inhibition [4] 94%

O=C(Nc1cccc(Cl)c1Cl)Nc1ccnc2ccccc12
active: growth inhibition [4] 100%
inactive: growth inhibition [1] 47% | inhibition [2] 31% | inhibition [3] 4% | outcome [5] | outcome [6] | outcome [7] | outcome [8]

O=C(COc1ccc(Cl)c(Cl)c1)NCCCCCN1CCCN(C(=O)Nc2cc(Cl)cc(Cl)c2)CC1
active: growth inhibition [4] 89%
inactive: growth inhibition [1] 1% | inhibition [2] 44% | inhibition [3] -5% | outcome [5] | outcome [6] | outcome [7] | outcome [8]

Cc1nc2ccccn2c1C1(O)C(=O)Nc2c(Cl)cc(Cl)cc21 (stereo not drawn)
inactive: inhibition [2] -11% | inhibition [3] -3% | outcome [5] | outcome [6] | outcome [7] | outcome [8]
active: growth inhibition [1] 62% | growth inhibition [4] 95%

COc1ccc2c(NN=Cc3ccccc3[N+](=O)[O-])ccnc2c1
active: growth inhibition [1] 97% | inhibition [2] 98% | growth inhibition [4] 102%
inactive: inhibition [3] -3% | outcome [5] | outcome [6] | outcome [7] | outcome [8]

COc1cc(F)c2ncc(F)c([C@@H](O)CN3CCC(NCc4cc5c(cn4)OCCO5)CC3)c2c1
inactive: inhibition [2] 1% | inhibition [3] -1% | outcome [5] | outcome [6] | outcome [7] | outcome [8]
active: growth inhibition [1] 88% | growth inhibition [4] 101%

COc1cc(OC)cc(-c2nn(-c3ccc([N+](=O)[O-])cc3C#N)c(=S)n2Cc2ccco2)c1
inactive: inhibition [2] 11% | inhibition [3] -6% | outcome [5] | outcome [6] | outcome [7] | outcome [8]
active: growth inhibition [1] 100% | growth inhibition [4] 100%

COc1ccc(C2CC(=O)C3=C(C2)NC(C)=C(C(=O)OC(C)C)C3c2ccccc2F)cc1OC (stereo not drawn)
active: growth inhibition [1] 99% | growth inhibition [4] 100%
inactive: inhibition [2] 14% | inhibition [3] 0% | outcome [5] | outcome [6] | outcome [7] | outcome [8]
